# GDH-TPI counter-1: inhibits GDH-TPI coupling enzymes, artifact for Mtb FBA screen; GDH-TPI coupled enzyme counterscreen, NADH absorbance; inhibition, % at 4.8 µM; hit rate 1.2% among 360,000; AID 588335; in the data active = inhibition above about 30%;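 note: 0% = DMSO wells and 100% = wells lacking the enzyme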
# Mtb UGM inh: inhibitors of M. tuberculosis UDP-galactopyranose mutase; purified UGM, fluorescence polarization probe displacement; inhibition, % at 10 µM; hit rate 0.06% among 320,000; in the data active = inhibition above about 10%, passing the limit was not always enough
# Rv3671c inh: Rv3671c (M. tuberculosis) protease inhibition; P9WHR9; inhibition, % at 5.96 µM; hit rate 0.048% among 320,000; AID 2606; in the data active = inhibition above about 38%;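 note: extracellular domain of Rv3671c used as enzyme; 0% = enzyme with DMSO and 100% = no enzyme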
# Mtb FBA inh: Mtb fructose-bisphosphate aldolase inhibition; purified M. tuberculosis FBA, fluorescence read-out; inhibition, % at 1 µM; AID 588726; hit rate 2.3% among 360,000;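 note: 0% = vehicle and 100% = reference inhibitor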
# Target sequence (P9WQA3 whole entry, looked up): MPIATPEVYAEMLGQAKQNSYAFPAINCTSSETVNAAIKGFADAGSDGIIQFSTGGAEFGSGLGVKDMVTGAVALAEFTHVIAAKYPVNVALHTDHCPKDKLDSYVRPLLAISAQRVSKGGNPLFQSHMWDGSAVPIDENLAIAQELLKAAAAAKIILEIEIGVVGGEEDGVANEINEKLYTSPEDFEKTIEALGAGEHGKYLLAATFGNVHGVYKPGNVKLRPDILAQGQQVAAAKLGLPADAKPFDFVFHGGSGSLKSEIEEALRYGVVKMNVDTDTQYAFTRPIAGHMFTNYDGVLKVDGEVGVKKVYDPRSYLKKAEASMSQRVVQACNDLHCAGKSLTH
# Mtb bLac sens: beta-lactam sensitization of Mtb H37Rv; M. tuberculosis H37Rv growth with meropenem, percent inhibition; inhibition, % at 25 µM; hit rate 0.27% among 330,000; call rule not given here;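 note: growth measured after seven days incubation then overnight dye step; 0% = bacteria only wells and 100% = bacteria with antibiotic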
# Mtb FBA confirm: Mtb FBA inhibition, confirmed; shares compounds with Mtb FBA inh; purified M. tuberculosis FBA, fluorescence read-out; inhibition, % at 1 µM; hit rate 78% among 5,600; AID 651616;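 note: 0% = vehicle wells and 100% = reference inhibitor wells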
# GDH-TPI counter-2: inhibits GDH-TPI coupling enzymes, flagging Mtb FBA hits | shares compounds with Mtb FBA inh | GDH-TPI coupled enzyme counterscreen, fluorescence | inhibition, % at 1 µM | hit rate 81% among 5,600 | AID 652141; in the data active = inhibition above about 10%
# * hit, by the source's call; · = no result shown; + = active, no number; ! = repeats disagree. This is a sample that favours compounds with a hit; in the whole collection about 3.5% have one here. Cut-off read from the data, not from the text of the source, unless noted: active = inhibition above about 27%; inactive = the rest.
SMILES,GDH-TPI counter-1,Mtb UGM inh,Rv3671c inh,Mtb FBA inh,Mtb bLac sens,Mtb FBA confirm,GDH-TPI counter-2
COc1ccc(N2CCN(C(=O)C3CCCN(c4ncnc5c4nc4n5CCCCC4)C3)CC2)cc1 (stereo not given),1,0,-8,2,0,·,·
O=C(/C=C\c1cn(-c2ccccc2)nc1-c1ccccc1)Nc1nccs1,27,0,-18,-1,6,·,·
CCC(C)(C)NC(=O)C(Sc1ccccc1)c1ccccc1 (stereo not given),0,-1,-5,-1,-1,·,·
COc1ccc(-c2c[n+](CC(=O)c3ccccc3)c3n2CCCCC3)cc1,5,0,-5,1,-11,·,·
CCOC(=O)N1CCC2(CC1)NC(=O)c1ccccc1N2,9,·,·,85*,·,37*,25*
O=C(CN1C(=O)NC2(CCCCC2)C1=O)Oc1ccc2c(C(F)(F)F)cc(=O)oc2c1,6,-6,12,31*,-6,107*,70*
COc1ccc(-c2ccnc3cc(C(=O)O)nn23)cc1,14,1,4,36*,-2,0,-6
CCCN(CCC)Cc1c(C(=O)N/N=C/c2ccc(C)o2)nnn1-c1nonc1N,19,1,3,1,-1,·,·
CCc1ccc(-c2nc(SCC(=O)c3c(N)n(C4CC4)c(=O)[nH]c3=O)n[nH]2)cc1,3,-3,1,-2,2,·,·
O=C(COc1ccc2c3c(c(=O)oc2c1)CCC3)N1CCN(c2ccc(F)cc2)CC1,26,-2,-4,8,8,·,·
CCOc1cccc(/C=C(\C#N)C(=O)NC2CC2)c1,4,2,1,-2,4,·,·
COc1cc(CNCCO)cc(Cl)c1OCc1ccc(Cl)cc1Cl,-2,-2,-9,-3,100,·,·
ClC1(Cl)CC1CSc1nc2ccccc2[nH]1 (stereo not given),0,-1,0,33*,1,88*,85*
COc1ccc2c(c1OC)C(=O)N1N=C(c3ccccc3)CC21 (stereo not given),20,-2,-2,-2,11,·,·
COC(=O)c1ccc(/C=C/c2ccc3cccc(OC)c3n2)cc1,37*,3,-22,60*,57,+,+
N#C/C(=C(\O)c1ccco1)c1ccccn1,8,-3,8,9,3,·,·
Cc1coc2c1c(C)cc1oc(=O)c(CC(=O)N[C@@H](C)C(=O)O)c(C)c12,-6,-3,·,38*,-5,+,+
O=C(CCCN1C(=O)c2cccc3cccc(c23)C1=O)NC1CCS(=O)(=O)C1 (stereo not given),9,0,3,40*,-7,56*,57*
Cc1cc(-c2cc(-c3ccccc3)on2)nc(NCC2CC2)n1,9,-1,-10,9,33,·,·
CC(Sc1nnc(C(F)(F)F)n1C)C(=O)Nc1ccc(S(N)(=O)=O)cc1 (stereo not given),-3,2,4,5,-5,·,·
CCCc1cc(C(=O)N/N=C/c2ccc(CC)s2)c2ccccc2n1,23,0,2,2,0,·,·
CCOC(=O)N1CCN(C(=O)COC(=O)c2ccccc2NCCO)CC1,9,0,3,107*,-7,77*,78*
CCCS(=O)(=O)NCCc1csc(-c2ccc(OC)c(OC)c2)n1,5,1,-10,35*,-10,92*,78*
COc1ccc(CNS(=O)(=O)c2cccc(S(=O)(=O)N3CCOCC3)c2)cc1,6,2,-7,2,-4,·,·
CCOC(=O)C1CCN(C(=O)CCc2c(C)nc3ncnn3c2C)CC1,8,1,2,-5,-7,·,·
SMILES,GDH-TPI counter-1,Mtb UGM inh,Rv3671c inh,Mtb FBA inh,Mtb bLac sens,Mtb FBA confirm,GDH-TPI counter-2
Cc1ccccc1NC(=O)C1CC(Cl)=CCC1C(=O)O (stereo not given),-5,1,-2,-1,1,·,·
Cc1ccc(-n2cccc2/C=C2\C(=N)N3N=C(C(C)C)SC3=NC2=O)cc1,4,1,-13,1,3,·,·
Nc1cc2nn(-c3ccccc3)nc2cc1Cl,8,·,·,36*,·,109*,88*
Cc1cc(N=Cc2c(O)n(-c3cccc(Cl)c3)c(=O)c3ccccc23)no1,19,1,-15,57*,54,106*,83*
O=S(=O)(Nc1ccc(-c2cn3c(n2)SCC3)cc1)c1cccs1,12,1,-10,0,0,·,·
Cc1cc(NC(=O)CSc2nc3c(cc2C#N)CCC3)no1,4,0,6,1,8,·,·
COc1ccc(-c2c[n+]3c4n2CCCCC4=C(c2ccccc2)C3)cc1,20,·,-2,106*,99,-2,-4
Cc1cccc2nc3ccccc3cc12,-7,-1,7,33*,-7,49*,33*
Cc1cc(OCC(=O)NC2CC2)c2c(C)cc(=O)oc2c1,4,2,-9,80*,3,51*,38*
CCCn1c(=N)c(C#N)cc2c(=O)n3ccccc3nc21,0,0,7,34*,-2,75*,68*
CCCCS(=O)(=O)Nc1ccc2ncn(C)c(=O)c2c1,1,1,-2,35*,-2,-3,-5
Cc1csc2ncc(C(=O)NCCC(c3ccccc3)c3ccccc3)c(=O)n12,19,0,-10,34*,-9,101*,57*
CCCc1cc(=O)n2c(nc3ccccc32)[nH]1,14,1,-2,47*,-3,4,-5
O=C(Cc1cccs1)NCc1ccccc1Br,1,4,-9,0,6,·,·
COc1cccc(-c2nn(C)c3sc(C(=O)NCc4ccccn4)cc23)c1,20,0,-14,80*,-9,0,-2
COc1cc(C(=O)COC(=O)c2ccc([N+](=O)[O-])o2)cc(OC)c1OC,9,2,-1,-1,0,·,·
CCN(Cc1ccncc1)Cc1c(O)ccc2cc(Br)ccc12,4,·,·,1,·,·,·
COC(=O)c1nn(C)c(=O)[nH]c1=O,5,·,·,-1,·,·,·
COc1ccc(NC(=O)C2CC(c3ccc(Cl)cc3)=NO2)cc1OC (stereo not given),-6,0,0,4,-7,·,·
COc1ccc(-c2ccc3nnc(SCC(=O)NCC4CCCO4)n3n2)cc1 (stereo not given),11,2,-2,34*,-5,172*,120*
Cc1ncc([N+](=O)[O-])n1CC(=O)Nc1ccc(F)cc1,1,0,-5,-4,4,·,·
COc1cc(OC)cc(N2C(=O)CSCC2=O)c1,9,4,-6,0,0,·,·
CCOC(=O)CCSc1nc(C)c2cc(OC)ccc2n1,0,-1,-1,36*,4,140*,116*
